# From the supplement of paper PMC10646978
# ± gives the standard deviation.
# Columns and labels:
# Settings in all cases: modulator concentration 10 µM
# [1] = system: RAW-Dual (murine macrophage reporter line); experiment: NF-kB reporter (SEAP) activity fold change vs agonist alone; higher = enhanced NF-kB activity
# Outline: (§1)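 RAW-Dual murine macrophage reporter cells were seeded at 50 000 per well in 384-well plates and pre-incubated 1 hour at 37 °C with compound pin-transferred to 10 μM final. After 1 hour, a PRR agonist was added and cells incubated overnight. Supernatant NF-κB (SEAP, QUANTI-Blue, 620 nm absorbance) and IRF (Lucia luciferase, QUANTI-Luc, luminescence) signals were divided by the mean agonist-only control on the same plate to give fold change. Two replicate plates were averaged, with errors by propagation.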
# [2] = system: RAW-Dual (murine macrophage reporter line); experiment: IRF reporter (Lucia luciferase) activity fold change vs agonist alone; higher = enhanced IRF activity
# Outline: as §1
# [3] = system: RAW-Dual (murine macrophage reporter line); experiment: viability score (confluency relative to resting cells, overnight) (fraction); higher = more viable, active = viable (0.7 or more)
# Outline: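 RAW-Dual macrophages in 384-well plates were treated overnight with compound at 10 μM final. IncuCyte imaging recorded confluency, and IncuCyte software built two confluency masks across every imaged well. The viability score expresses confluency relative to resting cells and was judged against a cutoff, which a compound met only if both masks exceeded 70% of resting cells.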
# [4] = agonist: CpG ODN 1826 0.5 ug/mL
SMILES,"NF-kB reporter [1, 4]",NF-kB reporter ([1]; agonist: LPS 0.1 ug/mL),NF-kB reporter ([1]; agonist: MPLA […]),IRF reporter ([2]; agonist: 3'3'-cGAMP 10 ug/mL),IRF reporter ([2]; agonist: LPS 0.1 ug/mL),IRF reporter ([2]; agonist: MPLA […]),viability score [3]
N[C@@H](CSCCCO)C(=O)O,0.987 ± 0.073,1.01 ± 0.051,0.937 ± 0.033,0.922 ± 0.077,0.995 ± 0.047,0.971 ± 0.089,1 (active)
CC(C)c1ccccc1NC(=O)C1COCC(=O)N1Cc1ccccc1 (configuration not stated),0.983 ± 0.063,0.996 ± 0.15,1.08 ± 0.058,0.985 ± 0.074,1.15 ± 0.26,1.29 ± 0.51,0.979 (active)
O=C1CNC(=O)N1CC(O)Cn1c2ccc(Br)cc2c2cc(Br)ccc21 (configuration not stated),0.998 ± 0.091,0.791 ± 0.068,0.908 ± 0.025,0.989 ± 0.22,0.928 ± 0.044,0.698 ± 0.079,0.926 (active)
CCCC(C(=O)OCCN(CC)CC)(c1ccccc1)c1ccccc1.Cl,0.851 ± 0.066,0.924 ± 0.11,0.978 ± 0.084,0.972 ± 0.055,1.03 ± 0.27,1.03 ± 0.39,1.02 (active)
Cc1c(C(=O)NN2CCCCC2)nn(-c2ccc(Cl)cc2Cl)c1-c1ccc(Cl)cc1,0.799 ± 0.037,1.25 ± 0.11,0.981 ± 0.075,0.282 ± 0.015,0.618 ± 0.13,0.752 ± 0.17,1 (active)
COCCOCC1CCN(C(=O)c2cc(-c3cccc(OC)c3)n[nH]2)CC1,1.09 ± 0.076,0.967 ± 0.092,0.992 ± 0.051,0.957 ± 0.039,1.04 ± 0.059,0.985 ± 0.2,0.995 (active)
O=C(CCc1ccc(F)c(Cl)c1)NCCn1nccn1,1.06 ± 0.052,1.06 ± 0.11,0.972 ± 0.056,1 ± 0.068,1.21 ± 0.076,1.06 ± 0.087,0.992 (active)
CN(C)CC(c1ccc(O)cc1)C1(O)CCCCC1.O=C(O)CCC(=O)O (configuration not stated),0.101 ± 0.0077,0.562 ± 0.045,0.531 ± 0.031,0.913 ± 0.075,1.29 ± 0.29,1.18 ± 0.36,0.633 (inactive)
O=C(CCC1CCCC1)Nc1cccc(F)c1,0.986 ± 0.059,1.08 ± 0.12,0.959 ± 0.029,0.999 ± 0.045,1.03 ± 0.091,1.12 ± 0.25,1 (active)
C=CCc1ccc(O)c(OC)c1,1.05 ± 0.29,0.913 ± 0.095,1.14 ± 0.097,0.524 ± 0.019,1.05 ± 0.14,1.01 ± 0.12,0.659 (inactive)
O=C(CCCCC(=O)NN=Cc1cccc(O)c1)NN=Cc1cccc(O)c1,1.05 ± 0.093,1.08 ± 0.081,0.935 ± 0.12,0.955 ± 0.032,1.41 ± 0.15,1.16 ± 0.17,1 (active)
Nc1nc2c(ncn2C2CC(O)C(CO)O2)c(=O)[nH]1 (configuration not stated),0.96 ± 0.089,0.787 ± 0.059,0.93 ± 0.089,1.02 ± 0.043,1.26 ± 0.2,1.36 ± 0.28,1.02 (active)
CN1CC(c2ccccc2)OC1=O (configuration not stated),1.06 ± 0.17,0.949 ± 0.083,1.08 ± 0.093,1.07 ± 0.033,1.32 ± 0.2,1.29 ± 0.23,1 (active)
O=C(NCCN1CCOCC1)c1ccccc1Br,0.967 ± 0.081,1.13 ± 0.089,0.952 ± 0.035,1.02 ± 0.15,1.13 ± 0.12,0.897 ± 0.18,0.997 (active)
CCCC(CCC)C(=O)O,1.05 ± 0.099,1.01 ± 0.16,0.99 ± 0.045,0.957 ± 0.079,0.965 ± 0.032,0.897 ± 0.094,0.992 (active)
CCOC(=O)c1sc(NC(=O)CSc2nc3ccccc3o2)c(C(=O)OCC)c1C,1.01 ± 0.057,1.11 ± 0.09,1.06 ± 0.071,1.04 ± 0.039,1.3 ± 0.096,0.995 ± 0.12,0.981 (active)
Cc1ccccc1OCC(O)CO (configuration not stated),0.813 ± 0.22,1.08 ± 0.054,0.955 ± 0.07,0.93 ± 0.058,0.951 ± 0.13,1.02 ± 0.12,0.997 (active)
Cl.NC1=NCC2c3ccccc3Cc3ccccc3N12 (configuration not stated),1.03 ± 0.077,1.09 ± 0.056,1.06 ± 0.077,0.898 ± 0.068,0.982 ± 0.051,0.822 ± 0.11,1 (active)
Cc1ccc(O)c(N=Nc2ccc(S(=O)(=O)O)cc2)c1,1.17 ± 0.11,1.15 ± 0.085,1.07 ± 0.043,1.01 ± 0.12,1.08 ± 0.16,1.07 ± 0.15,1.01 (active)
COc1cc(C=NNc2ccc(C(=O)O)cc2)cc(Br)c1O,1.16 ± 0.13,0.97 ± 0.062,1.09 ± 0.1,0.198 ± 0.006,0.241 ± 0.061,0.223 ± 0.035,1 (active)
Cn1c(=O)cc(N2CCC[C@@H](N)C2)n(Cc2cc(F)ccc2C#N)c1=O,0.989 ± 0.074,1.02 ± 0.055,1.02 ± 0.044,0.225 ± 0.013,0.971 ± 0.061,0.886 ± 0.082,1 (active)
O=C(CCc1ccc(O)cc1)c1c(O)cc(O)cc1OC1OC(CO)C(O)C(O)C1O (configuration not stated),1.37 ± 0.33,0.943 ± 0.047,0.963 ± 0.072,0.961 ± 0.066,0.98 ± 0.18,1.02 ± 0.14,1.01 (active)
CC(C)(Oc1ccc(CCNC(=O)c2ccc(-c3ccc(Cl)cc3)o2)cc1)C(=O)O,1.09 ± 0.087,1.03 ± 0.078,0.976 ± 0.062,0.942 ± 0.067,1.39 ± 0.22,1.08 ± 0.1,1.01 (active)
N#CC[C@@H](C1CCCC1)n1cc(-c2ncnc3[nH]ccc23)cn1,1.95 ± 0.28,0.915 ± 0.29,0.914 ± 0.051,0.164 ± 0.0051,0.359 ± 0.081,0.595 ± 0.067,0.999 (active)
C=C(C)CSC1=C(C#N)C(c2ccccc2)CC(=O)N1 (configuration not stated),1.13 ± 0.091,0.954 ± 0.071,0.951 ± 0.092,0.772 ± 0.025,1.03 ± 0.15,0.999 ± 0.17,1.01 (active)
CC(=NOCCCl)C(C)=NOCCCl,0.946 ± 0.078,1.05 ± 0.13,1.21 ± 0.042,0.909 ± 0.15,1.07 ± 0.045,1.59 ± 0.2,0.585 (inactive)
